From PubChem
In the library only some 1.5% were active in any assay of this set; here they are far more common.
APEX1 inh = inhibitors of human APE1 endonuclease | P27695 | recombinant APE1, TAMRA/BHQ-2 abasic DNA cleavage fluorescence | Potency, µM (titrated, usually from 65.8 µM), without a hit: at the highest dose activity change, negative = inhibition, actives largely listed as inhibitors | hit rate 0.35% among 350,000;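 note: potency is the fitted concentration of half-maximal effect; plate controls were vehicle for no effect and reference inhibitor for full effect; nearly all actives have a fitted effect of over 55% in size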
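Measures dequenching upon AP-site incision of a 5'-TAMRA/3'-BHQ-2 THF-containing duplex, 50 nM; human APE1 0.75 nM after 15 min room-temperature exposure to compound; kinetic three-point read at one-minute spacing.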
WRN inhibitor = blocks human WRN helicase. Q14191. WRN helicase unwinding, fluorescent forked duplex, kinetic. Potency, µM (highest dose often 114 µM), inactives show top-dose activity change, negative = inhibition, actives largely listed as inhibitors. hit rate 0.46% among 360,000. AID 651768; note: potency is the fitted concentration of half-maximal effect; nearly all actives have a fitted effect of over 55% in size
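Screening of the MLSMR collection measured strand separation of a quenched forked DNA duplex (100 nM) by 20 nM WRN with 2 mM ATP, all final. Compounds were preincubated with enzyme 15 min at room temperature.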
FEN1 inh = human FEN1 inhibition; P39748; Recombinant FEN1 flap cleavage, fluorescence, 15 min; Potency, µM (titrated, usually from 114 µM), inactives show top-dose activity change, negative = inhibition, actives largely listed as inhibitors; hit rate 0.35% among 390,000; AID 588795; note: potency is the fitted concentration of half-maximal effect; nearly all actives have a fitted effect of over 65% in size
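Potency values derive from four-parameter Hill fits of normalized qHTS data. The reaction used 10 nM FEN1 preincubated 15 min at room temperature with compound, then 50 nM DNA substrate, read at 0 and 15 min.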
PI5P4K alpha inh = blocks human PI5P4K alpha kinase activity; P48426; PI5P4Kalpha enzyme, ADP-Glo luminescence, 60 min; hits give low values; max response, %; hit rate 1.2% among 330,000; active = max response of -50% or lower; inconclusive = between -30% and -50%; inactive = -30% or higher; note: value at the top dose of about 77 µM
Target sequence (P48426 whole entry, looked up): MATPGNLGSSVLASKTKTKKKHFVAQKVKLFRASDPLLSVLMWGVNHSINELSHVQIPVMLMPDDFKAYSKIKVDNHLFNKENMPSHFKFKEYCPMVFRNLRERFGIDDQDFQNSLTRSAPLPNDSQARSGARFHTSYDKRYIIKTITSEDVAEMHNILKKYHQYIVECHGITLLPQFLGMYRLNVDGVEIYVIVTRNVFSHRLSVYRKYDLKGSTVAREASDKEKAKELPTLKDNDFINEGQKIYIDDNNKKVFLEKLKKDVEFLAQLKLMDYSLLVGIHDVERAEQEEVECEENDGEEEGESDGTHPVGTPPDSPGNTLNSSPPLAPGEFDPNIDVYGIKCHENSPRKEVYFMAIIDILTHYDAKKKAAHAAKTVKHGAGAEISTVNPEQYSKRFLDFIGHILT
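Reactions run in 0.038 M HEPES pH 7.4, 0.28 mM EGTA, 0.1% CHAPS and 5% DMSO, with PI5P4Kalpha, substrate, compound and 5 microM ATP final, one hour at room temperature. Readout is ADP-Glo luminescence.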
BLM inh = blocks DNA unwinding by human BLM helicase; recombinant BLM DNA unwinding, fluorescence dequenching; Potency, µM (series often up to 56.1 µM), for inactives: at the top dose activity change, negative = inhibition, actives largely listed as inhibitors; hit rate 0.2% among 350,000; AID 2528;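 note: potency is the fitted concentration of half-maximal effect; plate controls were vehicle for no effect and no enzyme for full effect; nearly all actives have a fitted effect of over 35% in size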
RECQ1 inh = RECQ1 (human) helicase inhibition; P46063; RECQ1 DNA unwinding, red fluorescence kinetic read; Potency, µM (series often up to 57.3 µM), without a hit: at the highest dose activity, negative = inhibition, usual class: inhibitors; hit rate 0.54% among 240,000; AID 2549;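 note: potency is the fitted concentration of half-maximal effect; plate controls were vehicle for no effect and no enzyme for full effect; nearly all actives have a fitted effect of over 30% in size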
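RECQ1T1 50 nM; forked duplex (20 bp + 30-nt ss tails) 200 nM, ATP 2 mM final; pH 8.0, 2 mM MgCl2, 2.5 ug/ml poly(dI-dC); 15 min compound preincubation; discontinuous kinetic read over 2 h at RT.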
The depositor's hits bear a star; i = inactive; ? = inconclusive; . = no result given; [ ] = another dose, or the depositor's remark. Unless noted, calls come from the whole dose curve; as a rule, active = well fitted curve in the direction sought with a large enough effect; inconclusive = small, poorly fitted or top-dose-only effect, or another doubt; inactive = no such curve, though single readings can be large; an effect the other way counts as inactive or inconclusive. Unless noted, % is set by controls: 0 for no effect and ±100 for the full control effect.

SMILES | APEX1 inh | WRN inhibitor | FEN1 inh | PI5P4K alpha inh | BLM inh | RECQ1 inh
COc1cc(/C=N/n2c(=S)[nH]nc(C)c2=O)cc([N+](=O)[O-])c1O | 2% | -5% | 15% | -57* | -2% | i
O=C(N/N=C/c1ccc([N+](=O)[O-])o1)c1ccccc1NS(=O)(=O)c1cccs1 | 1% | -11%[11.6 µM] | ? | -57* | -4% | -8%
COc1cc(/C=C2\C(=O)NN(c3ccc(C)cc3)C2=O)cc([N+](=O)[O-])c1O | ? | ? | -5% | -54* | 4% | -13%
COC(=O)c1sc(-c2cccs2)cc1NC(=O)/C=C/C(=O)O | -3% | 3% | -13% | -15 | 16µM* | -7%
CC(C)CCC[C@@H](C)[C@H]1CC[C@H]2[C@@H]3CC=C4CC(O)CC[C@]4(C)[C@H]3CC[C@]12C (some centres not stated) | -7% | . | . | . | -2% | -13%
O=c1[nH]c(/C=C\c2cccc(O)c2)nc(O)c1[N+](=O)[O-] | -7% | -12% | 10% | -81* | 5% | .
Cc1ccc(C)c(N/C(N)=N/c2nc(C)cc(C)n2)c1 | -3% | 45% | 50µM* | 4 | 83% | 22%
Cc1cccc(OCC(=O)N(Cc2cccc(Cl)c2)Cc2ccco2)c1C | . | . | 1% | . | -8% | .
COC(=O)C1=C(C)N(CCCC(=O)O)C(=O)NC1c1cccc2ccccc12 (configuration not stated) | . | -4% | -3% | -71* | . | .
COc1cc(-c2cc(NC=O)c3ncc(-c4ccc(F)cc4)n3c2)cc(OC)c1OC | . | 56µM* | . | -16 | . | .
Cc1ccccc1-n1nc(CO)c(C(=O)NCC(c2ccccc2)c2ccccc2)n1 | . | . | -21% | . | -8% | .
Cc1ccc(-c2nn(-c3ccccc3)cc2/C=C/C(=O)O)o1 | -1% | -9% | -1% | 1 | -7% | 8%
O=C1NN(c2ccccc2)C(=O)/C1=C/c1coc2ccccc2c1=O | 5% | ? | 0% | -64* | -10% | -3%
Nc1nnc(CC(=O)N/N=C/c2ccc(-c3ccc(Cl)cc3Cl)o2)s1 | -11% | -9% | -18% | -4 | -11% | 17%
O=C1C(=O)c2ncccc2-c2cccnc21 | . | . | . | . | 16µM* | .
COc1ccc(C(=O)O/N=C(\N)c2ccccn2)cc1 | 38% | 4% | 0% | -71* | -3% | .
N#C/C(=C(/O)CSc1nnc(Cc2cccs2)n1C1CCCCC1)c1nc2ccccc2[nH]1 | 3% | 4%[11.6 µM] | -5% | -64* | 4% | 2%
Cc1cc(C)c2c(CC(=O)Nc3c(C(=O)Nc4ccc(Cl)cc4)oc4ccccc34)coc2c1 | . | . | -3% | . | -1% | .
C#CCOCCOCCOCCNc1nc(N2CCN(C(=O)Cn3cc(CCCCN)nn3)CC2)nc(N2CCN(C(=O)Cn3cc(CC(C)O)nn3)CC2)n1 (configuration not stated) | -3% | -1% | 3% | 2 | 25% | i
O=C(O)COc1ccc(C(=O)c2cccs2)c(Cl)c1Cl | 14% | . | . | . | -1% | i
CN(CCO)c1nc(N)c2c(N)nc3c(c2c1C#N)CC(=O)N3C1CCCC1 | ? | . | . | . | -14% | ?
COc1ccc2c(c1)CCc1c(C(=O)Nc3ccc(F)c(Cl)c3)noc1-2 | . | . | 5% | . | -3% | .
Cc1cc(Nc2nn(C)c(N)c2C#N)ccc1F | -2% | -12% | 12% | -66* | -6% | -10%
CC(C)(C)c1nc(SCC(=O)NCc2ccco2)c2ccccc2n1 | -3% | -26% | 5% | -10 | -7% | 4%
COc1ccc2nc(NC(=O)c3ccc(S(=O)(=O)N4CCC(C)CC4)cc3)sc2c1 | . | . | -2% | . | -3% | .
O=C1c2c([N+](=O)[O-])cc([N+](=O)[O-])cc2S(=O)N1Cc1ccccc1 (configuration not stated) | 10% | -27% | -16% | -60* | -12% | -5%
